Laboratory results taken from PubChem BioAssay AID583 (Sanford-Burnham Center for Chemical Genomics, 2007).
Values joined by “and” are separate entries in the source; they are usually repeats but may differ in a detail not shown here. Identical values can stand only once. About 80 (0.06%) of roughly 140,000 compounds were called active. Rule as the data show it: active = displacement above about 50%; inactive = the rest. For the sample, actives were picked, then their nearest neighbours and some compounds at random. More than one record can exist for a structure, and the calls need not agree.

Target: Heat shock 70 kDa protein 1A (Homo sapiens) (UniProt P0DMV8)
Sequence (P0DMV8 whole entry, looked up): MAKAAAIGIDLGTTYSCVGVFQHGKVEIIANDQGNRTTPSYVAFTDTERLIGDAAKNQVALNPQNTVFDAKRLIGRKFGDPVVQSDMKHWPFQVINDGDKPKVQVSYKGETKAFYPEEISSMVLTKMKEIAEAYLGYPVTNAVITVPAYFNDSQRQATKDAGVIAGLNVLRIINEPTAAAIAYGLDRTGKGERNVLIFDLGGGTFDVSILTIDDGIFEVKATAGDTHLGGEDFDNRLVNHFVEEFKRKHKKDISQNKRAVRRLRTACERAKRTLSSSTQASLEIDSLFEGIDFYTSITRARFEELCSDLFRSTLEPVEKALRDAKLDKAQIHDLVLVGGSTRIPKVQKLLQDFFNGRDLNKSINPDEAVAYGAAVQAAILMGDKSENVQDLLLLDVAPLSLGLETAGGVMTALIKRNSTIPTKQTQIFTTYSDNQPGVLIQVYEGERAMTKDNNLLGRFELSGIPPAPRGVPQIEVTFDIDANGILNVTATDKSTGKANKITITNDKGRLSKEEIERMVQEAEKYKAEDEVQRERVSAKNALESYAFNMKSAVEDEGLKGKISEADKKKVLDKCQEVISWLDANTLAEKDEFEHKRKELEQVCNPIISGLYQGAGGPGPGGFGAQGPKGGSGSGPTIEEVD
Experiment: Hsp70 inhibitors, probe displacement, primary screen, biochemical, fluorescence polarization (AID 583);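 also: plate controls were vehicle for no effect and reference ligand for full effect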
Details: mP, at 20 µM, stronger effect = higher value

Row | SMILES | displacement
1 | C=CCn1c2ccccc2c2nnc(SCC(=O)Nc3sc4c(c3C#N)CCCC4)nc21 | -2% (inactive)
2 | O=c1[nH]c(=S)n(-c2cccc(Cl)c2)c(O)c1/C=C1/C=CC=N1 | 10% (inactive)
3 | CCOC(=O)c1ccc(N2N=C(C)/C(=C/C=C/c3ccco3)C2=O)cc1 | 0.7% (inactive)
4 | Cc1ccc(-c2ccccc2)n1-c1ccc(O)c(C(=O)O)c1 | 4.2% (inactive)
5 | Cc1cccc(N2C(=O)NC(=O)/C(=C/c3ccc(N(C)C)c(Br)c3)C2=O)c1 | 0.9% (inactive)
6 | Cc1ccc(C)n1-c1ccc(OCC(=O)O)cc1 | 62.2% (active)
7 | O=C(Nc1ccccc1)c1ccccc1C(=O)N1CCCCC1 | 4.4% (inactive)
8 | CC(Oc1ccc2c3c(c(=O)oc2c1)CCCC3)C(=O)c1ccccc1 (configuration not stated) | 2.3% (inactive)
9 | Cn1cccc1/C=C1/C(=O)NC(=S)N(c2cccc(Cl)c2)C1=O | 37.8% (inactive)
10 | N#Cc1c(NC(=O)CCCN2C(=O)c3ccccc3C2=O)sc2c1CCCC2 | 2.9% (inactive)
11 | CN(c1ccc(C(=O)NC2CC2)cc1)S(=O)(=O)c1ccccc1 | 0.5% (inactive)
12 | COc1ccc(-c2cc(C(F)(F)F)nc(-n3cc(Br)cn3)n2)cc1 | -0.2% (inactive)
13 | CCn1cc(Br)c(C(=O)Nc2ccc(OC)cc2)n1 | 8.2% (inactive)
14 | Cc1ccc(/C(N)=N/OC(=O)c2ccccc2F)cc1 | 2.5% (inactive)
15 | O=C1NN(c2ccc(F)c(Cl)c2)C(=O)/C1=C\c1ccc(-c2cccc(C(=O)O)c2)o1 | 5.7% (inactive)
16 | O=C1N/C(=N/N=C/c2ccccc2)SC1Cc1ccccc1Cl (configuration not stated) | -1.4% (inactive)
17 | CCc1ccccc1NC(=O)CN(c1ccc(OC)c(Cl)c1)S(C)(=O)=O | -3.3% (inactive)
18 | O=C(Nc1ccc2nc(-c3cccs3)c(-c3cccs3)nc2c1)NC1CC1 | 2.3% (inactive)
19 | Cc1ccc(C(=O)O/N=C(\N)c2ccccn2)cc1 | 0.2% (inactive)
20 | N#C/C(=C\c1ccc(-c2ccc(C(=O)O)cc2)o1)C(=O)NCc1ccco1 | -4.4% (inactive)
21 | O=C1NC(=O)N(c2ccccc2F)C(=O)/C1=C/c1ccc(OCc2cccc(C(=O)O)c2)cc1 | 0.2% (inactive)

Row | SMILES | displacement
22 | O=C1NC(=S)S/C1=C/c1cc(Br)ccc1OCc1ccccc1Cl | 4.3% (inactive)
23 | Cc1cc(NC(=O)CN2CCN(c3ccccc3F)CC2)nc2c1c(=O)oc1ccccc12 | 1.7% (inactive)
24 | NC(=O)c1ccc(NC(=O)Cc2ccc(Cl)cc2)cc1 | -3.6% (inactive)
25 | COc1cc(NC(=O)c2ccc3c(c2)OCCO3)ccc1NC(=O)c1ccco1 | -0.4% (inactive)
26 | Cc1ccc(C)n1-c1ccc(SCC(=O)O)cc1 | 100% (active)
27 | C=CCN1C(=O)/C(=C/c2cccc(OCc3ccccc3Cl)c2)SC1=S | 0.3% (inactive)
28 | O=C1N=c2ccccc2=C1c1sc(=Nc2ccccc2)n(-c2ccccc2)c1O | 5.2% (inactive)
29 | O=C1NC(=S)N(c2ccccc2F)C(=O)/C1=C/c1ccc(I)o1 | 81.7% (active)
30 | O=C(Nc1ccc2c(c1)OCCO2)c1cnc2ccccn2c1=O | 0.6% (inactive)
31 | CCOc1ccc(N2C(=O)/C(=C/c3ccc(I)o3)C(=O)NC2=S)cc1 | 96.7% (active)
32 | CCN(CC)CCn1c2ccccc2n2cc(C(C)(C)C)nc12 | 0% (inactive)
33 | CCOC(=O)c1c(C)nc(-c2ccccc2)nc1NC(C)=O | 0.2% (inactive) and 7.4% (inactive)
34 | Nc1ccc(S(=O)(=O)O)c2cccc(O)c12 | 34.1% (inactive) and 73.7% (active)
35 | O=C1N=c2ccccc2=C1c1s/c(=N/N=C2/C(=O)Nc3ccccc32)n(-c2ccc(O)cc2)c1O | 93.6% (active)
36 | COc1ccc(C2c3c(oc4ccccc4c3=O)C(=O)N2CC2CCCO2)cc1 (configuration not stated) | -2.4% (inactive)
37 | CC(=O)NS(=O)(=O)c1ccc(NC(=O)c2ccc([N+](=O)[O-])cc2)cc1 | 6.8% (inactive)
38 | O=C(CCn1nnc2ccccc2c1=O)NCC1CCC(C(=O)O)CC1 (configuration not stated) | 2% (inactive)
39 | CCOc1cc(CNn2cnnc2)cc(Br)c1OCC(=O)NC1CCCCC1 | 5.5% (inactive)
40 | COC(=O)c1cc(C#N)c(SCc2ccccc2)nc1C | -5% (inactive)
41 | Cc1nc(=O)c(-c2ccccc2)c(C)n1-c1ccc(O)c(C(=O)O)c1 | -3.3% (inactive)
42 | O=C(O)c1ccc(-c2ccc(/C=C3\SC(=S)N(c4ccc([N+](=O)[O-])cc4)C3=O)o2)cc1 | 55.5% (active)

Row | SMILES | displacement
43 | COc1ccccc1NC1=NC2(CCCCC2)N=C(N)N1 | 97.6% (active)
44 | O=C(O)C1Nc2c(cccc2[N+](=O)[O-])C2C=CCC12 (configuration not stated) | 76.9% (active)
45 | COc1ccccc1/C=N/NC(=O)C(=O)NCc1ccccn1 | -2.8% (inactive)
46 | O=C(N=Nc1c(O)n(Cc2ccccc2)c2ccccc12)c1ccccc1O | 2.1% (inactive)
47 | N#CCOc1ccccc1/C=N/c1sc2c(c1C#N)CCCC2 | -0.5% (inactive)
48 | Cc1c(C(=O)Nc2ccc3oc(-c4ccc(Cl)cc4Cl)nc3c2)cccc1[N+](=O)[O-] | -1.5% (inactive)
49 | O=C1N=c2ccccc2=C1c1sc(=O)n(-c2ccc(O)cc2)c1O | -21.2% (inactive)
50 | C/C(=N\NC(=O)c1cc(-c2cccc([N+](=O)[O-])c2)n[nH]1)c1ccccc1O | -0.9% (inactive)
51 | O=C(CCc1ccccc1)Oc1ccc(Cl)cc1 | 0.9% (inactive)
52 | O=C(O)C1Nc2c(Cl)cc(Cl)cc2C2C=CCC12 (configuration not stated) | 78% (active)
53 | O=C1S/C(=C\c2cccs2)C(=O)N1c1cccc(Cl)c1 | -1.3% (inactive)
54 | NC(=O)c1c(NC(=O)CCN2C(=O)c3ccccc3C2=O)sc2c1CCC2 | -3.3% (inactive)
55 | CC(Sc1ccc2nnc(-c3ccc(F)cc3)n2n1)C(=O)O (configuration not stated) | -5.3% (inactive)
56 | NC1=NC(=O)/C(=C\c2ccc(-c3ccc([N+](=O)[O-])cc3)o2)S1 | -5.8% (inactive)
57 | COCC(=O)Nc1nc(-c2ccccc2)c(C)s1 | -1.9% (inactive)
58 | CCOc1ccc(N(CC(=O)NC2CCCCC2)S(=O)(=O)c2ccc(Cl)cc2)cc1 | 2.4% (inactive)
59 | C=CCN1C(=O)/C(=C\c2ccc([N+](=O)[O-])o2)C(=O)NC1=S | 95.9% (active)
60 | COc1cc(/C=C2\SC(=Nc3ccc(C)c(Cl)c3)NC2=O)ccc1O | -0.7% (inactive)
61 | COc1ccc(C(=O)Nc2ccc(S(=O)(=O)NC(C)=O)cc2)cc1[N+](=O)[O-] | 3.6% (inactive)
62 | Cc1ccc(C)n1-c1ccc(C(=O)O)c(O)c1 | 98.5% (active)
